These results are taken from PubChem BioAssay (Tox21).

Unmarked numbers belong to inactive results. Records with an inconclusive call do not appear. Calls of active or inactive are those of the source. Unless noted, the call rests on the fitted dose curve.

Assay [1] is described as follows: Nuclear factor erythroid 2-related factor 2/antioxidant responsive element (Nrf2/ARE) small molecule agonists: qHTS cell viability counter screen in human keratinocytes (AID 1919968; active means well fitted curve in the direction sought with a large enough effect in the repeat runs; an effect the other way counts as inactive or inconclusive; further: nearly all actives have a fitted effect of over 55% in size; further: potency means the concentration at half of the fitted maximal effect). The procedure, abridged: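 KeratinoSens HaCaT cells, 1,500/well, preincubated 5 h, then exposed to compounds in DMSO for 23 h at 37 C/5% CO2. Viability read as CellTiter-Fluor fluorescence after 1 h, in the same wells as the ARE-luciferase read.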
A general note: qHTS replaces the single test concentration by a dilution series.

A short description of assay [2]: Nuclear factor erythroid 2-related factor 2/antioxidant responsive element (Nrf2/ARE) small molecule agonists: luciferase reporter gene qHTS assay in human keratinocytes (AID 1919969; further: nearly all actives have a fitted effect of over 35% in size; further: potency means the concentration at half of the fitted maximal effect). (In general: Reporter assays use an easily measured gene product as a stand-in for the process of interest.)
The target in assay [3] is Gonadotropin-releasing hormone receptor (Homo sapiens) (UniProt P30968). The experiment in a line: Human gonadotropin-releasing hormone receptor (GnRHR) small molecule agonists, calcium flux assay in GnRHR-HEK293 cells (AID 1920063). Further: nearly all actives have a fitted effect of over 35% in size. The procedure, abridged:
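HEK293 cells stably expressing human GnRHR were dye-loaded for 1 h at 37 C. Compound was added in agonist mode and fluorescence (Ex/Em 480/540) recorded kinetically for 3 min. Fifteen concentrations, triplicates.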
(Calcium flux is commonly read through the fluorescence of an indicator in the cells.)

In assay [4] the target is KiSS-1 receptor (Homo sapiens) (UniProt Q969F8). In words: Human kisspeptin (KISS1R) small molecule agonists, calcium flux assay in KISS1R-HEK293 cells (AID 1920064; active means well fitted curve in the direction sought with a large enough effect in the repeat runs; an effect the other way counts as inactive or inconclusive). The method in brief:
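HEK293 cells stably expressing human KISS1R were loaded with calcium dye for 1 h at 37 C, then given compound; fluorescence (Ex/Em 480/540) was read kinetically for 3 min. Fifteen concentrations, triplicate.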

The nature of assay [5]: G protein-coupled receptor (GPCR) small molecule agonists, calcium flux assay: HEK293 wild type cell line counter screen (AID 1920065). The method in brief: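 Wild-type HEK293 cells plated 18 h, loaded with calcium dye 1 h at 37 C, then compounds added in agonist mode (ATP as positive control). Kinetic fluorescence Ex/Em 480/540 recorded 3 min at 1 sec intervals; 15 concentrations, triplicate.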

A short description of assay [6]: p53 small molecule agonists, cell-based qHTS assay with human liver microsomes (AID 1963577).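 Further: p53 response element beta-lactamase reporter cells with liver microsomes plus NADPH.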 The procedure, abridged:
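Metabolically competent format: test substances, human liver microsomes and NADPH (both 0.5 mg/mL final) incubated with p53RE-bla cells 16 h at 37 C. Beta-lactamase reporter signal then quantified by fluorescence.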

A short description of assay [7]: p53 small molecule agonists, cell-based qHTS assay with rat liver microsomes (AID 1963578). The procedure, abridged: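 Each plate received p53RE-bla cells, then compound, then rat liver microsomes and NADPH (both 0.5 mg/mL final). Plates were held 16 h at 37 C, and beta-lactamase activity was detected with LiveBLAzer over 2 h.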
The nature of assay [8]: p53 small molecule agonists, cell-based qHTS assay with rat liver microsomes: qHTS cell viability counter screen (AID 1963580). Further: nearly all actives have a fitted effect of over 45% in size. The method in brief: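 p53RE-bla HCT-116 cells were exposed 16 h at 37 C to compounds with rat liver microsomes (0.5 mg/mL) and NADPH (0.5 mg/mL). Viability was measured in the same wells as ATP content by CellTiter-Glo luminescence.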
The nature of assay [9]: p53 small molecule agonists, cell-based qHTS assay: qHTS cell viability counter screen (AID 1963581). Further: nearly all actives have a fitted effect of over 45% in size. The method in brief: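 p53RE-bla HCT-116 cells, compounds added 5 h after plating and incubated 16 h at 37 C. Cytotoxicity measured in the same wells as intracellular ATP by CellTiter-Glo luminescence after 30 min at room temperature.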
Assay [10] in a line: p53 small molecule agonists, cell-based qHTS assay (AID 1963582; active means well fitted activation curve with a large enough effect in the signal ratio in the repeat runs, not every such curve was filed as active; the % refers to the signal ratio). The method in brief:
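p53RE-bla reporter cells, compounds added in DMSO after 5 h plating, incubated 16 h at 37 C. Beta-lactamase read via 2 h room-temperature LiveBLAzer B/G FRET substrate, fluorescence intensity.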

The target of assay [11] is 5-hydroxytryptamine receptor 2A (Homo sapiens) (UniProt P28223). The experiment in a line: 5-hydroxytryptamine receptor 2A (HTR2A) small molecule antagonists, cell-based qHTS assay (AID 1963586). Further: nearly all actives have a fitted effect of over 45% in size. The procedure, abridged: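 Antagonist-mode intracellular calcium assay: DOI (4 nM) added after 5 min compound pre-incubation at room temperature to dye-loaded HTR2A-CHO cells. Fluorescence followed for 3 min, sampled every second.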

For assay [12] the target is unchanged. The experiment in a line: 5-hydroxytryptamine receptor 2A (HTR2A) small molecule agonists, cell-based qHTS assay (AID 1963587). Further: nearly all actives have a fitted effect of over 30% in size. The procedure, abridged: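 CHO cells stably expressing human HTR2A, plated 18 h, loaded with calcium dye 1 h at 37 C. Agonist mode: compounds added and intracellular calcium fluorescence recorded kinetically for 2 min at 1 sec intervals.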

The target in assay [13] is Muscarinic acetylcholine receptor M1 (Homo sapiens) (UniProt P11229). The experiment in a line: Cholinergic receptor muscarinic 1 (CHRM1) small molecule antagonists, cell-based qHTS assay (AID 1963588). Further: nearly all actives have a fitted effect of over 40% in size. Further: potency means the concentration at half of the fitted maximal effect. The method in brief:
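CHRM1-CHO calcium-flux assay, antagonist mode. Cells were seeded 18 h, dye-loaded 1 h at 37 C and given compound for 5 min at RT, then acetylcholine was added at 50nM. FDSS fluorescence was read 3 min; 15 concentrations, three runs.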

The target is the same in assay [14]. The experiment in a line: Cholinergic receptor muscarinic 1 (CHRM1) small molecule agonists, cell-based qHTS assay (AID 1963589). Further: nearly all actives have a fitted effect of over 35% in size. The procedure, abridged: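 CHO cells stably expressing human CHRM1 were loaded with calcium dye for 1 h at 37 C, then compound was added in agonist mode. Intracellular calcium fluorescence was followed kinetically at 1 s intervals. Fifteen concentrations were tested in three independent runs.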

The nature of assay [15]: cAMP Responsive Elements (CRE) small molecule agonists, cell-based qHTS assay (AID 1963590). The procedure, abridged:
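CRE-bla HEK 293T cells, 2,000/well in DMEM with 10% dialyzed FBS and 25 mM HEPES, pre-incubated 18 h at 37 C, then exposed to compound 3 h at 37 C. Beta-lactamase reporter read with LiveBLAzer B/G FRET substrate after 2 h at room temperature.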

Assay [16] is described as follows: cAMP Responsive Elements (CRE) small molecule antagonists, cell-based qHTS assay (AID 1963591; active means well fitted inhibition curve with a large enough effect in the signal ratio in the repeat runs, not every such curve was filed as active; the % refers to the signal ratio). The method in brief: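 CRE-bla HEK293T cells plated 18 h, then given compound plus NKH477 at 0.25 uM final for 3 h at 37C. Beta-lactamase reporter read with LiveBLAzer B/G FRET substrate after 2 h at room temperature.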
Assay [17] has as its target Beta-2 adrenergic receptor (Homo sapiens) (UniProt P07550). The experiment in a line: Adrenergic beta2 receptor (ADRB2) small molecule antagonists, cell-based qHTS assay (AID 1963592). Further: series mostly up to about 92 µM; nearly all actives have a fitted effect of over 50% in size. The procedure, abridged:
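Cells (CHO, stable ADRB2 overexpression) incubated 18-20hr at 37C; compounds added from DMSO; agonist mix (1nM isoproterenol, 100uM IBMX, 25uM Ro-20-1724) added; 0.5hr RT; d2-cAMP and anti-cAMP-cryptate added; 1hr RT; 665/615 nm read.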

Assay [18] deals with D(2) dopamine receptor (Homo sapiens) (UniProt P14416). In words: Dopamine D2 receptor (DRD2) small molecule agonists, cell-based qHTS assay (AID 1963594). Further: nearly all actives have a fitted effect of over 35% in size. The method in brief: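 HEK293 cells stably expressing human DRD2, pre-treated with PDE inhibitor Ro20-1724 (0.1 mM final) and compound 10 min at room temperature, then stimulated with NKH477 (200nM […]) for 30 min. cAMP read by HTRF (665/620 nm).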

For assay [19] the target is unchanged. In words: Dopamine D2 receptor (DRD2) small molecule antagonists, cell-based qHTS assay (AID 1963595; active means well fitted inhibition curve with a large enough effect in the signal ratio in the repeat runs, with a control signal flat; the % refers to the signal ratio; further: potency means the concentration at half of the fitted maximal effect). The method in brief: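 Stable D2 receptor HEK293 line, 24 h after seeding. Compound preincubated 10 min, then quinpirole (12 nM) with forskolin analogue NKH477 (200 nM), 30 min, room temperature. Detection by time-resolved FRET of cAMP.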
Assay [20] in a line: p53 small molecule agonists, cell-based qHTS assay with human liver microsomes: qHTS cell viability counter screen (AID 1963579). Further: nearly all actives have a fitted effect of over 45% in size. The procedure, abridged:
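Tox21 library compounds, delivered from DMSO stocks, were tested on p53RE-bla cells together with 0.5 mg/mL human liver microsomes and 0.5 mg/mL NADPH (final) over 16 h at 37 C; CellTiter-Glo luminescence served as the cytotoxicity measure.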
On the % scale 0 is the no-effect control and ±100 the full control effect.

5-hydroxytryptamine receptor 2A (Homo sapiens), sequence (P28223 whole entry, looked up): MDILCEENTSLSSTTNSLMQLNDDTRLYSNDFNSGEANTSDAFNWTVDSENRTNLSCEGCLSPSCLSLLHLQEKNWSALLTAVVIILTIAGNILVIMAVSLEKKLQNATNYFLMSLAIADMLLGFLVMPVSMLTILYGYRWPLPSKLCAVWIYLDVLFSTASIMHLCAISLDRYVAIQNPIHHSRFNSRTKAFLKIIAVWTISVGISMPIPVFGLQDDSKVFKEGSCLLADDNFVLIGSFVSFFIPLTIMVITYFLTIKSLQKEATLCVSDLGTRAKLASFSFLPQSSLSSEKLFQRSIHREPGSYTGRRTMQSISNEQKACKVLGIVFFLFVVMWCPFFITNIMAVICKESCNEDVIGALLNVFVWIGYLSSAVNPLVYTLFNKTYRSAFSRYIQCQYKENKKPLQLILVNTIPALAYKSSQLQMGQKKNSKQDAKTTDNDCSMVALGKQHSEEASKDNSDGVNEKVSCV
Muscarinic acetylcholine receptor M1 (Homo sapiens), sequence (P11229 whole entry, looked up): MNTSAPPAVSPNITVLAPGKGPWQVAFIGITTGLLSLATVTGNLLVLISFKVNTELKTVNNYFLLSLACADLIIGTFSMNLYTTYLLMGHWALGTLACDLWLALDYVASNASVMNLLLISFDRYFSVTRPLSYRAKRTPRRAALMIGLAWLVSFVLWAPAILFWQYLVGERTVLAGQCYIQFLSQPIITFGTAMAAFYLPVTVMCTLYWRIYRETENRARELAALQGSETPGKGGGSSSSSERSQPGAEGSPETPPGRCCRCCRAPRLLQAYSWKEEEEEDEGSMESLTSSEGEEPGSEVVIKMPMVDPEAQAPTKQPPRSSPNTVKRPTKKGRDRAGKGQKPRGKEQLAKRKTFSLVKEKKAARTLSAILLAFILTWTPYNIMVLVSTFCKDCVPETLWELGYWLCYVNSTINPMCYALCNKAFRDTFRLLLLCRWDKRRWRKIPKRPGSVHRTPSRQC
Gonadotropin-releasing hormone receptor (Homo sapiens), sequence (P30968 whole entry, looked up): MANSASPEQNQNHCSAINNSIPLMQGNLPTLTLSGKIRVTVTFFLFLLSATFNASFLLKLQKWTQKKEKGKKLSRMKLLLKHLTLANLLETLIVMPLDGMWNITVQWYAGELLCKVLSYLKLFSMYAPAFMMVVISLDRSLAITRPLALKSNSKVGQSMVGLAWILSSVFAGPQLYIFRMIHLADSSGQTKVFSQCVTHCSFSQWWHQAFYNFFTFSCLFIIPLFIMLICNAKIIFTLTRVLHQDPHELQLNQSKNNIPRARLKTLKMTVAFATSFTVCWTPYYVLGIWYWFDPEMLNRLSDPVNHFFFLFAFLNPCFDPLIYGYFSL
Beta-2 adrenergic receptor (Homo sapiens), sequence (P07550 whole entry, looked up): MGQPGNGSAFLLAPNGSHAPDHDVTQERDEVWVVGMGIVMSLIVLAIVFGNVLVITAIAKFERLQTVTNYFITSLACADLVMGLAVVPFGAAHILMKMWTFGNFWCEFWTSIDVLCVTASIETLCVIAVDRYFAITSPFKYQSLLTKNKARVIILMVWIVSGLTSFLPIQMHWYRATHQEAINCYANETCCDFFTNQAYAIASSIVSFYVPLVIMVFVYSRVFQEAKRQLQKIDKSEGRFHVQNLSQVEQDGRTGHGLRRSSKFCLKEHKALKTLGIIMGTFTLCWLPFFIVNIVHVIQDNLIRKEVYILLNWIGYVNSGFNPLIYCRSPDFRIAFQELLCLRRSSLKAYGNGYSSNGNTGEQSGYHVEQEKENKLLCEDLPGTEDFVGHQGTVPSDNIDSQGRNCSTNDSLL
KiSS-1 receptor (Homo sapiens), sequence (Q969F8 whole entry, looked up): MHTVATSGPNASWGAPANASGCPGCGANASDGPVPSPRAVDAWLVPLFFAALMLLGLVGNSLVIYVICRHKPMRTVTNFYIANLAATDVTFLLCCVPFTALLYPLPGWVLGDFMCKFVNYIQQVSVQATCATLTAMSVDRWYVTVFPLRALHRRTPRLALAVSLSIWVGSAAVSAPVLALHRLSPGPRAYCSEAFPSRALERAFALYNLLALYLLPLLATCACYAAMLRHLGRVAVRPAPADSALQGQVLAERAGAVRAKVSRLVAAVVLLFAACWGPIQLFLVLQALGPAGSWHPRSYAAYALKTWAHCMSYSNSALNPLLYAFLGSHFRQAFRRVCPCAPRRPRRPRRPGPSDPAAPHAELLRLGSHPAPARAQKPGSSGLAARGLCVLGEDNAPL
D(2) dopamine receptor (Homo sapiens), sequence (P14416 whole entry, looked up): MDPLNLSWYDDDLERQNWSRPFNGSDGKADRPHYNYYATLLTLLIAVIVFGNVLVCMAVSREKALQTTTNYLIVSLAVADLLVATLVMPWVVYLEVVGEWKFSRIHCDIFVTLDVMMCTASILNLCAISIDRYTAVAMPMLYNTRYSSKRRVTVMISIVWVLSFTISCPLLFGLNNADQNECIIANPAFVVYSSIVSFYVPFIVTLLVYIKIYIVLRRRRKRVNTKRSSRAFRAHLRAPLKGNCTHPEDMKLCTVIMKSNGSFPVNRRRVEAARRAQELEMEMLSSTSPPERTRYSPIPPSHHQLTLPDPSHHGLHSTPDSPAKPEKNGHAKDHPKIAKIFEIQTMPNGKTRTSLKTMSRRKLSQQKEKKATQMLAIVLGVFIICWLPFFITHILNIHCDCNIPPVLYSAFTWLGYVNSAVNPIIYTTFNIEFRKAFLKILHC

For the compound `C=CCn1c(=O)n([C@@H]2O[C@H](CO)[C@@H](O)[C@H]2O)c2nc(N)[nH]c(=O)c21`, the Potency result in assay [1], in assay [2], in assay [3], in assay [6], in [7] and in [8] was “inactive” each time. Besides, the Potency result in [9], in assay [10], in assay [11], in assay [12], in [13] and in assay [14] was “inactive” throughout. Besides, the Potency entry in [15], in [16], in assay [17], in assay [18] and in [19] was “inactive” in each case. For the same compound, the result in [4] and in [5] was inactive.

In the case of `Cc1nc2ccccn2c(=O)c1CCN1CCC(C(=O)c2ccc(F)cc2)CC1`, the Potency entry in [1], in assay [2], in [3], in [6], in [7] and in assay [8] was “inactive” each time. The Potency entry in assay [9], in [10], in assay [11], in assay [12], in assay [13] and in [14] was “inactive” each time. Besides, in [15], the Potency entry was “inactive”. The result in [4] and in assay [5] was inactive. Also, the Potency in assay [19] was 0.531 µM (active).

For the compound `CCCCCCCCCCCCCCCCCl`, the activity change, negative = cytotoxicity is -5.35% [at 19 µM] in assay [1] and 0.42% [at 13.5 µM] in [20]. In addition, the activity, positive = activation in assay [2] was -7.33% [at 19 µM]. Further, the activity change in assay [3] is 0.762% [at 11.8 µM, hits give high values]. In addition, the activation in assay [4] was 2.27% [at 15.8 µM]; in assay [5] it was 0.033% [at 11.8 µM]; in assay [6], 1.18% [at 13.5 µM]; in [7], 0.0918% [at 13.6 µM]; in assay [12], -4.65% [at 15.9 µM]; in [15], -1.81% [at 19 µM]. Further, in assay [18], the activation is -1.48% [at 19 µM]. For the same compound, the activity, negative = inhibition in assay [11] was 12.6% [at 12.7 µM]; in [13] it was -6.96% [at 12.6 µM]. The activity change, negative = inhibition in assay [16] was -10.5% [at 18.9 µM]; in assay [17], -9.7% [at 19 µM]; in [19], 2.16% [at 18.9 µM].

As to `COc1ccc(/C(C)=C/C(=O)O)c(OC)c1`, the Potency entry in assay [1], in assay [2], in assay [3], in assay [6], in [7] and in [8] was “inactive” each time. In addition, the Potency result in assay [9], in assay [10], in assay [11], in assay [12], in assay [13] and in assay [14] was “inactive” each time. The Potency result in [15], in [17], in assay [18] and in assay [19] was “inactive” each time. The result in assay [4] and in assay [5] was inactive.

Regarding `CCCCCCC(CCCCCCCCCCC(=O)OCC(COC(C)=O)OC(C)=O)OC(C)=O` (centres undefined), the Potency entry in assay [1], in assay [2], in [3], in assay [6], in [7] and in assay [8] was “inactive” in each case. Besides, the Potency result in assay [9], in [10], in assay [11], in [12], in assay [13] and in assay [14] was “inactive” in each case. In addition, the Potency result in assay [15], in assay [16], in assay [18] and in assay [19] was “inactive” throughout. Moreover, the outcome in [4] and in [5] was inactive.

For the compound `Cc1c[nH]c2ccccc12`, the Potency result in assay [1], in assay [2], in assay [3], in assay [6], in [7] and in assay [8] was “inactive” in each case. Moreover, the Potency result in assay [9], in [10], in [11], in [12], in [13] and in assay [14] was “inactive” in each case. Also, the Potency result in assay [15], in [16], in [17] and in [19] was “inactive” each time. The result in assay [4] and in assay [5] was inactive.

As to `Clc1ccc(C(Cn2ccnc2)OCc2c(Cl)cccc2Cl)c(Cl)c1` (centres undefined), the Potency in [1] is 23.7 µM (active); in assay [2], 11.9 µM (active); in assay [13], 11.6 µM (active). Also, the Potency entry in assay [3], in assay [6], in assay [7], in [20], in assay [14] and in assay [15] was “inactive” each time. The Potency entry in assay [17], in assay [18] and in assay [19] was “inactive” throughout. Moreover, the outcome in assay [4] and in assay [5] was inactive.
